What all share (test): NCI-60 one-dose screen, 48 h (100 = growth as untreated, 0 = no growth, -100 = all killed)
One assay relates to RPMI-8226 leukemia. The conditions noted are these: 10 µM unless noted.
In a further assay the test system is OVCAR-8 ovarian. The conditions noted are these: 10 µM unless noted.
A further assay has as its system OVCAR-5 ovarian. The settings on record: 10 µM unless noted.
The test system of the next assay is SK-OV-3 ovarian. The settings on record: 10 µM unless noted.
The test system of a further assay is IGROV1 ovarian. The settings on record: 10 µM unless noted.
Another assay relates to OVCAR-3 ovarian. The settings on record: 10 µM unless noted.
In the next assay the test system is HS 578T breast. The settings on record: 10 µM unless noted.
For the next assay, the system named is NCI/ADR-RES ovarian. The settings on record: 10 µM unless noted.
For a further assay, the system named is T-47D breast. The conditions noted are these: 10 µM unless noted.
For the next assay, the system named is MDA-MB-435 melanoma. The settings on record: 10 µM unless noted.
Another assay has as its system SW-620 colon. The conditions noted are these: 10 µM unless noted.
The next assay has as its system MCF7 breast. The settings on record: 10 µM.
The test system of a further assay is HCT-116 colon. The settings on record: 10 µM unless noted.
Another assay concerns HCC-2998 colon. The settings on record: 10 µM unless noted.
In another assay the test system is KM12 colon. The conditions noted are these: 10 µM unless noted.
For the next assay, the system named is BT-549 breast. The conditions noted are these: 10 µM unless noted.
For a further assay, the system named is OVCAR-4 ovarian. The conditions noted are these: 10 µM unless noted.

The panel holds about 83,000 compounds, 20% with a hit somewhere; the sample as a whole holds those more often.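 Interpretation: 100, growth as untreated; towards 0, rising growth inhibition; 0, no net growth; 0 to -100, cell death. Compounds scoring below 10 were considered active.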 A number with no mark means an inactive call. Activity calls are given as the source filed them.

Turning to `O=c1oc2ccc(I)cc2c(=O)n1-c1ccc(F)cc1F`, the growth in the assay with RPMI-8226 leukemia was 1.49% (active); in the assay on OVCAR-8 ovarian it was 12.5%; with OVCAR-5 ovarian, 40%; with SK-OV-3 ovarian, -19.4% (active); in the assay with IGROV1 ovarian, 20.2%; in the assay on OVCAR-3 ovarian, 2.05% (active). In addition, the growth is 19.8% in the assay on HS 578T breast; 5.71% (active) in the assay with NCI/ADR-RES ovarian; -13.5% (active) with T-47D breast; 1.74% (active) in the assay on MDA-MB-435 melanoma; 19.7% in the assay on SW-620 colon; 5.86% (active) in the assay on MCF7 breast. The growth with HCT-116 colon is 6.72% (active); in the assay with HCC-2998 colon it was 26%; in the assay with KM12 colon, 3.81% (active).

Turning to `O=C(Nc1ccc(F)c(Cl)c1)Nc1ccc(Cl)c(Cl)c1`, the growth in the assay with RPMI-8226 leukemia was 65.8%; in the assay on OVCAR-8 ovarian it was 92.4%; with OVCAR-5 ovarian it was 114%; in the assay with SK-OV-3 ovarian, 84.3%; with IGROV1 ovarian it was 73.6%; with OVCAR-3 ovarian, 61.1%. The growth is 72.4% in the assay on HS 578T breast; 85.5% in the assay on T-47D breast; 64% in the assay on BT-549 breast; -7.47% (active) with MDA-MB-435 melanoma; 35% in the assay with SW-620 colon; 55.1% in the assay on MCF7 breast. For the same molecule, the growth was 50.6% with HCT-116 colon, 94.6% with HCC-2998 colon and 51.6% with KM12 colon.

Turning to `Brc1ccc(Oc2ccc(Nc3ncnc4onc(-c5ccccc5)c34)cc2)cc1`, the growth with RPMI-8226 leukemia was 90.3%; in the assay with OVCAR-8 ovarian it was 97.8%; in the assay on OVCAR-5 ovarian, 105%; in the assay with IGROV1 ovarian, 96.5%; in the assay with HS 578T breast it was 96.8%; with NCI/ADR-RES ovarian, 94.1%. Besides, the growth was 77.8% in the assay with T-47D breast; 102% with BT-549 breast; 99.9% in the assay on MDA-MB-435 melanoma; 100% in the assay with SW-620 colon; 86.1% in the assay with MCF7 breast; 97.5% in the assay with HCT-116 colon. The growth is 95.5% in the assay on HCC-2998 colon and 99.6% with KM12 colon.

With `COc1cc(/C=C2\Oc3cc(OCCCN4CCCC4)ccc3C2=O)cc(OC)c1`, the growth in the assay with RPMI-8226 leukemia is 49.4%; in the assay with OVCAR-5 ovarian, 89.4%; with OVCAR-4 ovarian, 75.2%; with IGROV1 ovarian, 51%; with OVCAR-3 ovarian it was -34.6% (active); with HS 578T breast, 70.2%. In addition, the growth in the assay on NCI/ADR-RES ovarian is 80.8%; in the assay on T-47D breast it was 88.8%; in the assay on BT-549 breast it was 78.3%; in the assay with MDA-MB-435 melanoma, 78.9%; in the assay on SW-620 colon, 5.52% (active); in the assay on MCF7 breast it was 4.85% (active). Further, the figures for the growth with HCT-116 colon, with HCC-2998 colon and with KM12 colon were -67.3% (active), 75.7% and 26.3%, respectively.

With `Cc1ccc2nc(NC(=O)CSC(=S)N3CCN(c4ccccc4)CC3)sc2c1`, the growth in the assay with RPMI-8226 leukemia is 79.3%; in the assay with OVCAR-5 ovarian, 95.6%; in the assay on OVCAR-4 ovarian it was 92.7%; with SK-OV-3 ovarian, 111%; in the assay on IGROV1 ovarian it was -4.12% (active); in the assay with OVCAR-3 ovarian, 104%. For the same molecule, the growth was 104% with HS 578T breast; 85.7% in the assay on T-47D breast; 102% in the assay with BT-549 breast; 111% in the assay on MDA-MB-435 melanoma; 109% in the assay on SW-620 colon; 95% with MCF7 breast. For the same molecule, the values for the growth with HCT-116 colon and with KM12 colon were 95% and 95.1%, respectively.

For `CCOC(=O)C1=C(C)N=c2s/c(=C\c3cc(Cl)ccc3O)c(=O)n2C1c1ccc(OC)cc1` (stereo not given), the growth with RPMI-8226 leukemia is 78.6%; in the assay with OVCAR-5 ovarian it was 93.1%; in the assay with OVCAR-4 ovarian, 94.7%; with IGROV1 ovarian it was 87.6%; in the assay on OVCAR-3 ovarian, 95.5%; in the assay with HS 578T breast, 117%. Further, the growth was 85.6% with NCI/ADR-RES ovarian; 82% with T-47D breast; 107% in the assay with MDA-MB-435 melanoma; 103% in the assay with SW-620 colon; 93.2% in the assay on MCF7 breast; 72.2% with HCT-116 colon. Besides, the growth in the assay with HCC-2998 colon was 98.6%; in the assay on KM12 colon, 94.2%.

In the case of `COC(=O)[C@H](NC(=O)C1(C)CCC[C@]2(C)[C@H]3C[C@H]4C(C(C)C)=C[C@]3(CC[C@@H]12)[C@@H]1C(=O)CCC(=O)[C@@H]14)C(C)C` (stereo not given in full), the growth with RPMI-8226 leukemia was 103%; with OVCAR-5 ovarian, 98.7%; in the assay on OVCAR-4 ovarian it was 94.5%; in the assay with IGROV1 ovarian it was 91.9%; in the assay with OVCAR-3 ovarian, 109%; with HS 578T breast, 92.9%. Moreover, the growth is 96.1% in the assay on NCI/ADR-RES ovarian; 94.2% in the assay with T-47D breast; 106% with BT-549 breast; 104% with MDA-MB-435 melanoma; 106% with SW-620 colon; 98.2% in the assay on MCF7 breast. In addition, the growth was 106% in the assay with HCT-116 colon, 104% in the assay with HCC-2998 colon and 105% in the assay with KM12 colon.

For `CCCC(=O)CC(C)=O.CCCC(=O)CC(C)=O.[Cu]`, the growth in the assay with RPMI-8226 leukemia is 102%; in the assay on OVCAR-5 ovarian, 117%; with OVCAR-4 ovarian, 113%; with SK-OV-3 ovarian, 77.3%; in the assay on IGROV1 ovarian, 103%; in the assay on OVCAR-3 ovarian it was 116%. Also, the growth in the assay on HS 578T breast is 110%; in the assay with NCI/ADR-RES ovarian, 101%; in the assay on T-47D breast, 77.1%; in the assay with MDA-MB-435 melanoma, 109%; in the assay with SW-620 colon, 106%; with MCF7 breast, 92.4%. Further, the growth was 95.9% in the assay on HCT-116 colon, 102% with HCC-2998 colon and 102% in the assay on KM12 colon.

Regarding `CCCN1C(=O)N(CCC)C2C1NN=c1s/c(=C3\C(=O)N(C(C)C)c4ccccc43)c(=O)n12` (stereo not given), the growth with RPMI-8226 leukemia is 61.2%; in the assay with OVCAR-5 ovarian, 76%; in the assay with OVCAR-4 ovarian it was 42.9%; in the assay with IGROV1 ovarian, 41.5%; with OVCAR-3 ovarian it was -15% (active); in the assay with HS 578T breast, 30.3%. Further, the growth in the assay on NCI/ADR-RES ovarian was 44.5%; in the assay on T-47D breast, 28.1%; in the assay with MDA-MB-435 melanoma it was -7.13% (active); in the assay on SW-620 colon, 35.9%; in the assay on MCF7 breast it was 15.4%; with HCT-116 colon, 20%. Moreover, the growth with HCC-2998 colon was 65.3%; in the assay with KM12 colon it was 26.9%.

Regarding `CC(C)c1ccc(S(=O)(=O)NC(=O)NC2CCCC2)cc1`, the growth was 105% in the assay with RPMI-8226 leukemia; 98.5% in the assay with OVCAR-8 ovarian; 97.4% in the assay on OVCAR-5 ovarian; 105% with IGROV1 ovarian; 110% in the assay on OVCAR-3 ovarian; 103% in the assay on HS 578T breast. The growth in the assay with T-47D breast is 98.9%; with BT-549 breast, 100%; in the assay on MDA-MB-435 melanoma it was 100%; in the assay on SW-620 colon, 97.9%; in the assay with MCF7 breast it was 93.2%; in the assay on HCT-116 colon, 97.5%. Moreover, the growth in the assay with HCC-2998 colon is 108%; in the assay with KM12 colon it was 103%.

The values are drawn from PubChem BioAssay (NCI).
